# Measured values reported in the supplement of paper PMC3334620.
# Over roughly 33,000 sequences, “E-score (-0.5 to 0.5)” has its median near -0.04; the highest 2% begin near 0.36. The sample as a whole holds a higher share of the highest values than the screen did.
# Biological target: T1, Hmlalpha2 (UniProt P0CY09)
# T1 sequence: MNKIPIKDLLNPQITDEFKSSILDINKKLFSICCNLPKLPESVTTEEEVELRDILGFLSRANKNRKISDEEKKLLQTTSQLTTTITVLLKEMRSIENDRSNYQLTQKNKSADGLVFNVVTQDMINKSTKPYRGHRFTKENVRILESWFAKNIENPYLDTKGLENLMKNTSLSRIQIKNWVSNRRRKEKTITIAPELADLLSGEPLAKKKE
# Assay: PBM E-score (8-mer binding enrichment) (E-score (-0.5 to 0.5)); higher = stronger / more preferred TF binding
# Settings: protein concentration: 200 nM; construct: GST-full length
# Procedure: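 Universal 'all 10-mer' protein binding microarrays (Agilent AMADID 015681) probed with GST-tagged S. cerevisiae TFs (full-length or DBD) made by in vitro transcription/translation (PURExpress), about 100-200 nM. Bound TF was detected with fluorescent anti-GST. Each ungapped 8-mer (which stands for itself and its reverse complement) is scored by the PBM enrichment score (E-score), a modified Wilcoxon-Mann-Whitney statistic from -0.5 to +0.5, computed with the Universal PBM Analysis Suite. Scale: above 0.35 generally sequence-specific binding.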
row,Sequence,PBM E-score
1,ACATGAAA,0.302
2,GGTTAACA,0.412
3,CGCTTGCA,-0.0244
4,GACGTGAA,-0.0003
5,CATGTCGG,0.265
6,GATGTAGA,0.314
7,TAGTAAAA,0.306
8,ACGTGTAA,0.482
9,CGTCCACA,-0.0612
10,TCTGTAAA,0.278
11,GTCTCCAC,-0.178
12,AAGTGTAT,0.194
13,GCCAAGAC,-0.161
14,GCATTACA,0.428
15,TCTTACAA,0.229
16,TCAATACA,0.372
17,GAAGTCTC,-0.247
18,AACCCTGG,-0.204
19,GAGGTAAA,0.228
20,AATTACGC,0.431
21,CCGGTTTA,0.0123
22,TCCTCGCA,-0.204
23,CACGTGAA,0.108
24,ACACTTGA,-0.0396

row,Sequence,PBM E-score
1,CTGTACAG,0.0499
2,AGGCACGC,-0.188
3,AATACGCC,0.0351
4,AACGTGTC,0.263
5,GCTTTACA,0.405
6,ACGGGGAA,-0.0619
7,ATCACGGA,-0.189
8,AGGGTAAA,0.0323
9,GAAAAACC,-0.0498
10,AGTCAACA,0.269
11,AACCTCGA,-0.0213
12,TACGCGGA,0.312
13,ACATTACA,0.449
14,ATTCTACG,0.157
15,CTGCCATC,-0.239
16,ACCCTGAT,-0.3
17,GGATCCTA,-0.154
18,ACCTACTA,0.081
19,ATACACAA,0.42
20,AAACATAC,0.267
21,AGGTTATA,0.0651
22,ATGGTCAC,-0.0853
23,CTGCAAAG,-0.0914
24,ATTAACGG,-0.00314

row,Sequence,PBM E-score
1,CATGTTAC,0.41
2,AGCTTGTG,0.11
3,GTAAACAA,0.37
4,CTCCTATC,-0.139
5,CCATGTTC,0.275
6,GACAACAC,0.319
7,GTGTACTA,0.311
8,AGGGAGGC,-0.339
9,ATTTACTC,0.301
10,CCAATACA,0.313
11,GTACGAAC,0.152
12,GGTCTATA,0.121
13,CAAATCTG,-0.0335
14,TTACATAA,0.474
15,AATTACGA,0.338
16,CACATGGC,0.0319
17,TAATTCGA,0.121
18,AATGTTGA,0.256
19,AATACACA,0.467
20,AATGTTAG,0.185
21,ATGTAAAT,0.477
22,GTGGGCGA,-0.04
23,CTACACGC,0.428
24,AATGTCAA,0.182

row,Sequence,PBM E-score
1,GCAACATA,0.219
2,AGCGTAAA,0.22
3,AACAACAA,0.306
4,ACACAGCG,0.424
5,CTTTCTGA,0.0509
6,CTATGTTC,0.252
7,CTTGTATC,0.264
8,AACACAGG,0.247
9,ATATTACA,0.439
10,TAAGTCGA,-0.0631
11,ATCTACGC,0.368
12,TATGTACA,0.429
13,CCTTGCCC,-0.198
14,ACATGTTG,0.45
15,ACATGTGC,0.352
16,ACCTGCAG,-0.0825
17,AGTCTGCC,-0.184
18,ACTAACAC,0.293
19,AACTCACT,0.0592
20,ATACATAA,0.392
21,AAACGACA,0.235
22,AAGATCAG,-0.187
23,AGATTACA,0.411
